Inhibition data for 40 molecules are collected here from ChEMBL document CHEMBL1157539, “Thousands of chemical starting points for antimalarial lead identification” (Nature, 2010).

For orientation: Inhibition means the drop in the measured response relative to a control, in per cent. A higher Inhibition goes with a strong effect.

The test system of the first assay is Plasmodium falciparum. Nature of the assay: GSK_TCMDC: Inhibition of Plasmodium falciparum 3D7 in whole red blood cells, using parasite LDH activity as an index of growth. Test compounds present at 2uM. In kind it is functional.
In turn, `Cc1[nH]c(C)c(-c2ccc(-c3ccccc3C(F)(F)F)nc2)c(=O)c1Br` returned an Inhibition of 97%.
Still for that read-out and setting: as for `COc1cc(CNc2ncc(-c3ccsc3)c(-c3nccs3)n2)cc(OC)c1`, the figure is 86%; as for `COc1ccc(C=CC(=O)Nc2ccc(N3CCCC3)cc2)cc1.Cl`, 81%; as for `O=C(Nc1cccc(CN2CCCN(Cc3ccccc3)CC2)c1)c1cc2ccccc2s1.O=C(O)C(F)(F)F`, 87%.
In the case of `CN(Cc1cccc(O)c1)C1CCCN(c2cc(NC(=O)c3ccc(F)cc3)ccn2)C1.O=C(O)C(F)(F)F` (stereo not given), the Inhibition came to 91%.
The molecule `COc1ccc(Cl)cc1N1CCN(CCCNC(=O)c2ccc(-c3nc4cc5ccccc5cc4[nH]3)c(F)c2)CC1` displayed an Inhibition of 99%.
For `Cc1cccc2nc(-c3cccc(-c4ccc(NC(=O)Nc5ccc6c(c5)OCO6)cc4)c3)[nH]c12`, the Inhibition is reported as 100%.
Consider `COc1ccccc1C1CCN(C2CCC(NC(=O)/C=C/c3ccc4c(c3)OC(F)(F)O4)CC2)CC1` (stereo not given), for which the Inhibition was determined as 98%.
For `Nc1nc(Nc2cccc(Cl)c2)ncc1C(=O)NCc1ccncc1`, the Inhibition came to 98%.
As for `O=C(C=Cc1ccc(Cl)c(Cl)c1)NCCCCCN1CCC(CCCNC(=O)C2CC2c2ccccc2)CC1` (stereo not given), the Inhibition stood at 95%.
As for `COc1cc(Nc2nccc(N3CCC(NC(=O)c4cccc(C#N)c4)C3)n2)cc(OC)c1OC` (stereo not given), the Inhibition was 91%.
With `CC(C)(CNC(=O)C1CCN(Cc2ccoc2)CC1)c1nc(-c2ccc(Cl)c(O)c2)c(-c2ccncc2)[nH]1.Cl`, the Inhibition was determined as 93%.
On to `Cc1ccc(NC(=O)c2ccc(NCCCN(C)Cc3ccccc3)c([N+](=O)[O-])c2)cc1F`, for which the Inhibition came to 100%.
The same measure, in the same setting: as for `Cl.N=C(N)c1ccc2[nH]c(SCc3ccccc3)nc2c1`, the figure is 97%.
As for `O=C(COc1ccccc1Cc1ccccc1)Nc1cc(Cl)ccc1-n1cncn1`, the Inhibition came out at 92%.
For the molecule `COc1ccc(-c2cnc(N)c(-c3ccc(O)c(OC)c3)c2)cn1`, the Inhibition was 97%.
As for `c1ccc(-c2ccc(-c3nc4ccccc4[nH]3)cc2)cc1`, the Inhibition came to 93%.
Regarding `CC(C)Cc1c(O)nc(SCCN2CCOCC2)[nH]c1=O.Cl`, the Inhibition was 88%.
Turning to `C[C@@H]1CC[C@H](NC(=O)[C@H](CC2CCCC2)NC(=O)N2CCNCC2)C(=O)CN1S(=O)(=O)c1ccccn1.O=C(O)C(F)(F)F`, the Inhibition is recorded as 84%.
As for `CN1CCC(C(=O)N(Cc2ccc(-c3ccc(CNCCc4ccc(S(C)(=O)=O)cc4)cn3)cc2)C2CCN(Cc3ccccc3)CC2)CC1.O=C(O)C(F)(F)F`, the Inhibition came out at 100%.
Regarding `CN1CCN(c2ccc(Nc3c4ccccc4nc4ccccc34)cc2)CC1`, the Inhibition is recorded as 100%.
On the same count and under the same terms, as for `N#Cc1ccc(C=NNc2nc3ccccc3[nH]2)cc1`, the figure is 100%.
For the molecule `CCCCN1CC[C@@H](CCC(O)c2ccnc3ccc(OCCC(C)C)cc23)[C@@H](CC)C1.O=C(O)C(=O)O` (stereo not given in full), the Inhibition is 94%.
On to `CN(C)CCn1c(=N)n(CC(O)c2ccc(Cl)c(Cl)c2)c2ccccc21.Cl` (stereo not given), for which the Inhibition is reported as 99%.
`COc1ccc2[nH]ccc(=NN=Cc3cccc(C)n3)c2c1` yielded an Inhibition of 100%.
As for `CCN(CCCN1CCCCC1)c1cc(C)nc(Nc2ccc(OC)cc2)n1.O=C(O)C(F)(F)F`, the Inhibition was found to be 100%.
For `COc1ccc2nc3cc(Cl)ccc3c(NCCCO)c2c1`, the Inhibition worked out at 100%.
On the same count and under the same terms, the value for `Cc1ccc2c(=O)n(C)c(=O)n(C)c2n1` was 98%.
In turn, `O=C(Nc1ccc2c(ccn2C2CCCN(Cc3cc(F)cc(F)c3F)CC2)c1)c1ccco1` (stereo not given) registered an Inhibition of 89%.
On to `CCCc1cn2c3c(cc(C(=O)N[C@@H](Cc4ccccc4)[C@H](O)CNC4CCOCC4)cc13)N(C)S(=O)(=O)CC2.O=CO`, for which the Inhibition was 99%.
Still for that read-out and setting: the value for `C=CCc1cc(C2CCN(CCCCNC(=O)c3ccc(-c4ccc(C#N)cc4)cc3)CC2)c(OCC(N)=O)c2c1CCCC2` was 100%; that for `CCCCOC(=O)c1ccc(NC(=O)Nc2ccc(Cn3ncc(N4CCCNCC4)c(Cl)c3=O)cc2)cc1.O=C(O)C(F)(F)F` was 92%.
The molecule `Cc1ccc2[nH]cc(/C=C/C(=O)NC3CCC(CCN4CCc5ccc(C#N)cc5CC4)CC3)c2c1.Cl` (stereo not given) came in with an Inhibition of 93%.
For the molecule `COc1ccc(CCNCC(O)COc2nccc3c(S(=O)(=O)N4CCCNCC4)cccc23)cc1OC.Cl` (stereo not given), the Inhibition is on record as 96%.
The molecule `O=C(NC1CC1)c1cnc(N2CCC(OCc3ccccc3)CC2)c(Cl)c1.O=C(O)C(F)(F)F` gave an Inhibition of 90%.
Regarding `CN(C)c1ccc(CN2CCC(CNC(=O)c3cc(-c4ccccc4F)cs3)C2)cc1.O=C(O)C(F)(F)F` (stereo not given), the Inhibition is listed as 100%.
Same read-out and setting: the value for `Br.Oc1ccccc1CCNC1CCc2ccccc2C1` (stereo not given) was 96%; that for `CCOc1ccc(-c2nonc2NC(=O)CC(C)C)cc1OCC` was 92%; that for `CC[C@H](C)CNC(=O)c1cncc(-c2cccc(CN(C)C3CCN(C)CC3)c2)c1.O=C(O)C(F)(F)F` was 100%.
`CCCN(CCC)C(=O)c1cc(-c2cccc(C)c2)nc2ccccc12`: the Inhibition turned out to be 86%.

Another assay has as its system Plasmodium falciparum. Nature of the assay: GSK_TCMDC: Inhibition of Plasmodium falciparum Dd2 in whole red blood cells, using parasite LDH activity as an index of growth. Test compounds present at 2uM. Format: functional.
In turn, `Cc1[nH]c(C)c(-c2ccc(-c3ccccc3C(F)(F)F)nc2)c(=O)c1Br` had an Inhibition of 96%.
For `COc1cc(CNc2ncc(-c3ccsc3)c(-c3nccs3)n2)cc(OC)c1`, the Inhibition worked out at 82%.
`COc1ccc(C=CC(=O)Nc2ccc(N3CCCC3)cc2)cc1.Cl` gave an Inhibition of 9%.
The molecule `O=C(Nc1cccc(CN2CCCN(Cc3ccccc3)CC2)c1)c1cc2ccccc2s1.O=C(O)C(F)(F)F` returned an Inhibition of 28%.
Still for that read-out and setting: the value for `CN(Cc1cccc(O)c1)C1CCCN(c2cc(NC(=O)c3ccc(F)cc3)ccn2)C1.O=C(O)C(F)(F)F` (stereo not given) was 12%.
`COc1ccc(Cl)cc1N1CCN(CCCNC(=O)c2ccc(-c3nc4cc5ccccc5cc4[nH]3)c(F)c2)CC1`: the Inhibition worked out at 62%.
The molecule `Cc1cccc2nc(-c3cccc(-c4ccc(NC(=O)Nc5ccc6c(c5)OCO6)cc4)c3)[nH]c12` showed an Inhibition of 86%.
Molecule `COc1ccccc1C1CCN(C2CCC(NC(=O)/C=C/c3ccc4c(c3)OC(F)(F)O4)CC2)CC1` (stereo not given) yielded an Inhibition of 31%.
The same measure, in the same setting: as for `Nc1nc(Nc2cccc(Cl)c2)ncc1C(=O)NCc1ccncc1`, the figure is 29%; as for `O=C(C=Cc1ccc(Cl)c(Cl)c1)NCCCCCN1CCC(CCCNC(=O)C2CC2c2ccccc2)CC1` (stereo not given), 12%.
Turning to `COc1cc(Nc2nccc(N3CCC(NC(=O)c4cccc(C#N)c4)C3)n2)cc(OC)c1OC` (stereo not given), the Inhibition stood at 76%.
`CC(C)(CNC(=O)C1CCN(Cc2ccoc2)CC1)c1nc(-c2ccc(Cl)c(O)c2)c(-c2ccncc2)[nH]1.Cl` yielded an Inhibition of 66%.
`Cc1ccc(NC(=O)c2ccc(NCCCN(C)Cc3ccccc3)c([N+](=O)[O-])c2)cc1F` registered an Inhibition of 61%.
For the molecule `Cl.N=C(N)c1ccc2[nH]c(SCc3ccccc3)nc2c1`, the Inhibition is reported as 100%.
Turning to `O=C(COc1ccccc1Cc1ccccc1)Nc1cc(Cl)ccc1-n1cncn1`, the Inhibition came to 93%.
Take `COc1ccc(-c2cnc(N)c(-c3ccc(O)c(OC)c3)c2)cn1`: the Inhibition came to 98%.
The molecule `c1ccc(-c2ccc(-c3nc4ccccc4[nH]3)cc2)cc1` gave an Inhibition of 83%.
As for `CC(C)Cc1c(O)nc(SCCN2CCOCC2)[nH]c1=O.Cl`, the Inhibition stood at 0%.
Molecule `C[C@@H]1CC[C@H](NC(=O)[C@H](CC2CCCC2)NC(=O)N2CCNCC2)C(=O)CN1S(=O)(=O)c1ccccn1.O=C(O)C(F)(F)F` displayed an Inhibition of 19%.
For `CN1CCC(C(=O)N(Cc2ccc(-c3ccc(CNCCc4ccc(S(C)(=O)=O)cc4)cn3)cc2)C2CCN(Cc3ccccc3)CC2)CC1.O=C(O)C(F)(F)F`, the Inhibition is listed as 95%.
In turn, `CN1CCN(c2ccc(Nc3c4ccccc4nc4ccccc34)cc2)CC1` showed an Inhibition of 94%.
As for `N#Cc1ccc(C=NNc2nc3ccccc3[nH]2)cc1`, the Inhibition came out at 71%.
`CCCCN1CC[C@@H](CCC(O)c2ccnc3ccc(OCCC(C)C)cc23)[C@@H](CC)C1.O=C(O)C(=O)O` (stereo not given in full) yielded an Inhibition of 90%.
`CN(C)CCn1c(=N)n(CC(O)c2ccc(Cl)c(Cl)c2)c2ccccc21.Cl` (stereo not given) displayed an Inhibition of 6%.
The molecule `COc1ccc2[nH]ccc(=NN=Cc3cccc(C)n3)c2c1` gave an Inhibition of 99%.
`CCN(CCCN1CCCCC1)c1cc(C)nc(Nc2ccc(OC)cc2)n1.O=C(O)C(F)(F)F` gave an Inhibition of 24%.
The molecule `COc1ccc2nc3cc(Cl)ccc3c(NCCCO)c2c1` returned an Inhibition of 100%.
With `Cc1ccc2c(=O)n(C)c(=O)n(C)c2n1`, the Inhibition stood at 0%.
For the molecule `O=C(Nc1ccc2c(ccn2C2CCCN(Cc3cc(F)cc(F)c3F)CC2)c1)c1ccco1` (stereo not given), the Inhibition was 94%.
Turning to `CCCc1cn2c3c(cc(C(=O)N[C@@H](Cc4ccccc4)[C@H](O)CNC4CCOCC4)cc13)N(C)S(=O)(=O)CC2.O=CO`, the Inhibition is reported as 98%.
As for `C=CCc1cc(C2CCN(CCCCNC(=O)c3ccc(-c4ccc(C#N)cc4)cc3)CC2)c(OCC(N)=O)c2c1CCCC2`, the Inhibition came out at 92%.
`CCCCOC(=O)c1ccc(NC(=O)Nc2ccc(Cn3ncc(N4CCCNCC4)c(Cl)c3=O)cc2)cc1.O=C(O)C(F)(F)F` yielded an Inhibition of 74%.
Still for that read-out and setting: the value for `Cc1ccc2[nH]cc(/C=C/C(=O)NC3CCC(CCN4CCc5ccc(C#N)cc5CC4)CC3)c2c1.Cl` (stereo not given) was 49%; that for `COc1ccc(CCNCC(O)COc2nccc3c(S(=O)(=O)N4CCCNCC4)cccc23)cc1OC.Cl` (stereo not given) was 0%.
On the same count and under the same terms, the value for `O=C(NC1CC1)c1cnc(N2CCC(OCc3ccccc3)CC2)c(Cl)c1.O=C(O)C(F)(F)F` was 71%.
`CN(C)c1ccc(CN2CCC(CNC(=O)c3cc(-c4ccccc4F)cs3)C2)cc1.O=C(O)C(F)(F)F` (stereo not given) yielded an Inhibition of 33%.
Regarding `Br.Oc1ccccc1CCNC1CCc2ccccc2C1` (stereo not given), the Inhibition came out at 95%.
Turning to `CCOc1ccc(-c2nonc2NC(=O)CC(C)C)cc1OCC`, the Inhibition is recorded as 37%.
`CC[C@H](C)CNC(=O)c1cncc(-c2cccc(CN(C)C3CCN(C)CC3)c2)c1.O=C(O)C(F)(F)F` showed an Inhibition of 59%.
The molecule `CCCN(CCC)C(=O)c1cc(-c2cccc(C)c2)nc2ccccc12` returned an Inhibition of 59%.
